One assay deals with ADCK5. The conditions noted are these: read-out: apparent Kd; compound concentrations:100 nM and 1000 nM (sheet 'Lestaurtinib' of Supplementary Table 1),run:Lestaurtinib_02443_R1,Plate:MR009; n = 1.
A further assay relates to BMPR1B. The conditions noted are these: read-out: apparent Kd; compound concentrations:100 nM and 1000 nM (sheet 'Lestaurtinib' of Supplementary Table 1),run:Lestaurtinib_02496_R2,Plate:MR013; n = 1.
In a further assay the test system is CSNK2A1;CSNK2A3. The conditions noted are these: read-out: apparent Kd; compound concentrations:100 nM and 1000 nM (sheet 'Lestaurtinib' of Supplementary Table 1),run:Lestaurtinib_02422_R1,Plate:MR006; n = 1.
The next assay deals with DAPK3. As to conditions: read-out: apparent Kd; compound concentrations:100 nM and 1000 nM (sheet 'Lestaurtinib' of Supplementary Table 1),run:Lestaurtinib_02443_R1,Plate:MR009; n = 1.
The next assay has as its system GRK6. The conditions noted are these: read-out: apparent Kd; compound concentrations:100 nM and 1000 nM (sheet 'Lestaurtinib' of Supplementary Table 1),run:Lestaurtinib_02339_R2,Plate:MR001; n = 1.
The next assay relates to GSK3A. The conditions noted are these: read-out: apparent Kd; compound concentrations:100 nM and 1000 nM (sheet 'Lestaurtinib' of Supplementary Table 1),run:Lestaurtinib_02487_R1,Plate:MR012; n = 1.
In another assay the test system is GSK3B. The conditions noted are these: read-out: apparent Kd; compound concentrations:100 nM and 1000 nM (sheet 'Lestaurtinib' of Supplementary Table 1),run:Lestaurtinib_02487_R1,Plate:MR012; n = 1.
A further assay relates to HCK. The conditions noted are these: read-out: apparent Kd; compound concentrations:100 nM and 1000 nM (sheet 'Lestaurtinib' of Supplementary Table 1),run:Lestaurtinib_02422_R1,Plate:MR006; n = 1.
The subject of another assay is HSP90B1. As to conditions: read-out: apparent Kd; compound concentrations:100 nM and 1000 nM (sheet 'Lestaurtinib' of Supplementary Table 1),run:Lestaurtinib_02606_R3,Plate:MR019; n = 1.
Another assay has as its system LCK. The conditions noted are these: read-out: apparent Kd; compound concentrations:100 nM and 1000 nM (sheet 'Lestaurtinib' of Supplementary Table 1),run:Lestaurtinib_02487_R1,Plate:MR012; n = 1.
Another assay concerns LYN. The conditions noted are these: read-out: apparent Kd; compound concentrations:100 nM and 1000 nM (sheet 'Lestaurtinib' of Supplementary Table 1),run:Lestaurtinib_02487_R1,Plate:MR012; n = 1.
Another assay relates to MAP4K3. The conditions noted are these: read-out: apparent Kd; compound concentrations:100 nM and 1000 nM (sheet 'Lestaurtinib' of Supplementary Table 1),run:Lestaurtinib_03172_R3,Plate:MR031; n = 1.
The next assay relates to MAPK14. As to conditions: read-out: apparent Kd; compound concentrations:100 nM and 1000 nM (sheet 'Lestaurtinib' of Supplementary Table 1),run:Lestaurtinib_02422_R1,Plate:MR006; n = 1.
Another assay relates to MERTK. As to conditions: read-out: apparent Kd; compound concentrations:100 nM and 1000 nM (sheet 'Lestaurtinib' of Supplementary Table 1),run:Lestaurtinib_02766_R2,Plate:MR027; n = 1.
The subject of the next assay is MET. The conditions noted are these: read-out: apparent Kd; compound concentrations:100 nM and 1000 nM (sheet 'Lestaurtinib' of Supplementary Table 1),run:Lestaurtinib_02724_R1,Plate:MR021; n = 1.
The test system of a further assay is PRKACG. The conditions noted are these: read-out: apparent Kd; compound concentrations:100 nM and 1000 nM (sheet 'Lestaurtinib' of Supplementary Table 1),run:Lestaurtinib_02422_R1,Plate:MR006; n = 1.
Another assay relates to PRKAR2A. The conditions noted are these: read-out: apparent Kd; compound concentrations:100 nM and 1000 nM (sheet 'Lestaurtinib' of Supplementary Table 1),run:Lestaurtinib_02364_R2,Plate:MR002; n = 1.
A further assay concerns PRKDC. As to conditions: read-out: apparent Kd; compound concentrations:100 nM and 1000 nM (sheet 'Lestaurtinib' of Supplementary Table 1),run:Lestaurtinib_02422_R1,Plate:MR006; n = 1.
The test system of another assay is RPS6KB1. The conditions noted are these: read-out: apparent Kd; compound concentrations:100 nM and 1000 nM (sheet 'Lestaurtinib' of Supplementary Table 1),run:Lestaurtinib_02766_R3,Plate:MR027; n = 1.
In a further assay the test system is TGFBR1. Further details: species or system human, MV4-11 + K-562 + COLO205 + SK-N-BE2 + OVCAR-8. As to conditions: read-out: apparent Kd; compound concentrations:100 nM and 1000 nM (sheet 'Samples'); n = 1.

Turning to Lestaurtinib, the potency estimated from few doses with ADCK5 was 2240 nM; in the assay with BMPR1B, 737 nM; with CSNK2A1;CSNK2A3 it was 1810 nM; in the assay with DAPK3 it was 1580 nM; in the assay on GRK6 it was 2090 nM; with GSK3A it was 175 nM. Further, the potency estimated from few doses in the assay on GSK3B is 295 nM; in the assay with HCK, 1300 nM; in the assay with HSP90B1 it was 979 nM; with LCK it was 550 nM; with LYN it was 808 nM; with MAP4K3, 2110 nM. In addition, the potency estimated from few doses in the assay with MAPK14 was 1150 nM; in the assay on MERTK it was 1410 nM; in the assay with MET, 2150 nM; in the assay with PRKACG it was 769 nM; with PRKAR2A, 979 nM; with PRKDC it was 1210 nM. Besides, the potency estimated from few doses in the assay with RPS6KB1 was 1570 nM.

Regarding `Cc1cccc(-c2n[nH]cc2-c2ccc3ncccc3n2)n1` [GW786460X], in the assay with TGFBR1, the potency estimated from few doses was 1.39 nM.

Source of the values: article PMC11062922 (Nature Chemical Biology, 2023).
